An excerpt weighted towards active compounds, which were near 18% of everything screened.
DT40 TDP1 no CPT: qHTS for Inhibitors of human tyrosyl-DNA phosphodiesterase 1 (TDP1): qHTS in cells in absence of CPT. actives 15% (n = 420,000). DT40 Tdp1-/- hTDP1 cells, no CPT, ATP luminescence, 48 h. Potency, µM (highest dose often 46.2 µM), inactives show at the highest dose activity change, negative = growth inhibition, actives largely listed as inhibitors; further: potency means the concentration at half of the fitted maximal effect; nearly all actives have a fitted effect of over 55% in size
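Compound effects on proliferation are scored in DT40 Tdp1-/-;hTDP1 cells in the absence of CPT. ATP levels (CellTiter-Glo luminescence) are recorded after a ≥48 hr, 37 °C incubation.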
IL1B secr inh: inflammasome signaling inhibition, IL-1 beta readout. THP-1 LPS/ATP IL-1B secretion, AlphaLISA, 16 h; stronger effect = lower value. actives 4.7% (n = 360,000). activity change, % at 57.5 µM; in the data active means activity change below about -50%; inconclusive means mostly about -30% to -49%
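Secreted IL-1B measured by AlphaLISA bead assay after 16 h compound exposure of THP-1 cells; compounds (final up to 57.5 uM) added 1 h before LPS (250 ng/mL) and ATP (1.25 mM) stimulation; lower signal means less secretion.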
DT40 TDP1 CPT: DT40-hTDP1 cell growth loss with CPT; chicken DT40 Tdp1-/-;hTDP1 cells + 20 nM CPT, ATP luminescence, 48 h; Potency, µM (doses to about 46.2 µM), without a hit: at the top dose activity change, negative = growth inhibition, hits mostly inhibitors; actives 12% (n = 420,000); AID 686979; further: potency means the concentration at half of the fitted maximal effect; nearly all actives have a fitted effect of over 55% in size
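Chicken DT40 Tdp1-/- cells stably complemented with human TDP1 were seeded at 400 cells/well in medium containing 20 nM camptothecin, exposed to pin-transferred compounds, and grown at 37 °C for at least 48 hr. Viability was read as ATP luminescence.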
LDHA block: blocks human lactate dehydrogenase A; purified LDHA, NADH/diaphorase-resazurin fluorescence; stronger effect = lower value; activity change, % (values are at about 110 or 230 µM); AID 1347041; P00338; actives 0.15% (n = 480,000); in the data active means activity change below about -30%; inconclusive means mostly about -25% to -30%;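 further: plate controls were DMSO wells for no effect and wells without enzyme for full effect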
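Resorufin fluorescence (ex540/em590), read at 0 and 20 min after diaphorase/resazurin addition, reports the NADH left after a 5 min room-temperature reaction of 2 nM human LDH5 with 0.06 mM NADH and 0.2 mM pyruvate.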
RORgamma inh: inhibitors of mouse ROR gamma transcriptional activity; AID 2551; actives 5.4% (n = 310,000); Drosophila S2 Gal4-RORgamma UAS-luciferase reporter, 20 h; Potency, µM (series often up to 53.6 µM), inactives show at the highest dose activity change, negative = inhibition, most hits filed as inhibitors; further: potency means the concentration at half of the fitted maximal effect; nearly all actives have a fitted effect of over 60% in size
Target sequence (P51450 whole entry, looked up, the tested form may be a part): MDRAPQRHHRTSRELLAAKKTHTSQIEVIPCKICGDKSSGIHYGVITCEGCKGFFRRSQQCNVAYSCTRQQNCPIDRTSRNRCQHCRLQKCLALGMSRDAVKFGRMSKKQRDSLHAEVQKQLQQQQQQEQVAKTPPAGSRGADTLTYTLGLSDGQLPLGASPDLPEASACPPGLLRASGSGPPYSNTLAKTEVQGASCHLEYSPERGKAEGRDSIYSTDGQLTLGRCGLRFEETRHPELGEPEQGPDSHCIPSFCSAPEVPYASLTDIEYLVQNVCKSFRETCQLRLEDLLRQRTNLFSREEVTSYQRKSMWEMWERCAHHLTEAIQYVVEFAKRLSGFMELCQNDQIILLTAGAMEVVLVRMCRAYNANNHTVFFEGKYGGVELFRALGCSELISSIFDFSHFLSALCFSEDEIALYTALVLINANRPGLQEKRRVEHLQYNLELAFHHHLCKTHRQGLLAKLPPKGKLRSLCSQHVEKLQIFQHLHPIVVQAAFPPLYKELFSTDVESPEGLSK
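In this cell-based reporter format, copper sulfate (700 uM final) drives Gal4–ROR gamma fusion expression from a metallothionein promoter in Drosophila Schneider cells; compounds preincubated 1 hr, reporter read after 20 hr at ambient temperature.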
VP16 counter: Gal4-VP16 reporter inhibition counter-screen; Drosophila S2 Gal4-VP16 UAS-luciferase, luminescence, 20 h; Potency, µM (titrated, usually from 53.6 µM), inactives show at the highest dose activity, negative = inhibition, actives largely listed as inhibitors; AID 2546; actives 3.5% (n = 310,000);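 further: Gal4-VP16 expression switched on by copper sulfate through the metallothionein promoter; potency means the concentration at half of the fitted maximal effect; nearly all actives have a fitted effect of over 50% in size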
An asterisk follows results filed as active; i = inactive; ? = inconclusive; . = no result shown. Unless noted, the call rests on the fitted dose curve; in most records, active means well fitted curve in the direction sought with a large enough effect; inconclusive means small, poorly fitted or top-dose-only effect, or another doubt; inactive means no such curve, though single readings can be large; an effect the other way counts as inactive or inconclusive. Unless noted, on the % scale 0 is the no-effect control and ±100 the full control effect.

SMILES	DT40 TDP1 no CPT	IL1B secr inh	DT40 TDP1 CPT	LDHA block	RORgamma inh	VP16 counter
Cc1ccc(C(=O)NCC(=O)NCC(=O)OCc2ccc(Cl)cc2)cc1	-8.3%	-97.9*	-13.8%	-3.6	?	-16.2%
O=C(O)C(c1c[nH]c2cc(CO)ccc12)N1CCN(Cc2cccs2)CC1 (stereo not drawn)	.	.	.	-6.9	.	.
COc1ccc2c(Nc3cc(OC)c(OC)c(OC)c3)c(C#N)cnc2c1	.	.	.	1.1	.	.
CN(c1ccccc1)S(=O)(=O)c1cc(C(=O)Nc2ccccc2N2CCOCC2)ccc1Cl	9.2µM*	?	16.4µM*	-1.1	.	.
Cc1ccccc1OCC(=O)Nc1ccccc1C(=O)OCc1cc(=O)n2ccsc2n1	-18.9%	.	-10.3%	-1.8	.	.
O=C(NCc1cccnc1)c1cc2nc(-c3cccs3)cc(C(F)(F)Cl)n2n1	?	-66.7*	?	1.4	0.8%	-12.6%
COC(C)(C)C#CC(=O)c1cccc2ccccc12	.	.	.	3.9	.	.
CCCSC1=N/C(=C\c2ccc([N+](=O)[O-])o2)C(=O)S1	?	-7.0	20.6µM*	1.3	2.3%	17.0%
O=C(Nc1ccc(N2CCOCC2)cc1Cl)C1CCN(C(=O)OCc2ccccc2)CC1	16.4µM*	0.0	?	-1.6	41.7%	-0.3%
Cc1ccc(S(=O)(=O)CCc2nnc(NC(=O)c3ccccn3)s2)cc1	20.6µM*	0.0	?	6.9	?	7.08µM*
Cc1cc(C)c[n+](CC(=O)c2ccc(-c3ccccc3)cc2)c1	?	-7.5	18.4µM*	-8.1	18.3%	-4.2%
COc1ccc(C(CNC(=O)c2oc3c(Cl)cccc3c2C)N2CCCC2)cc1 (stereo not drawn)	23.1µM*	?	16.4µM*	-3.7	.	.
O=C(NCc1ccc(F)cc1)C(=O)Nc1nc(C23CC4CC(CC(C4)C2)C3)cs1	?	-2.1	?	-2.5	5.62µM*	3.98µM*
O=C(O)C1COCCO1 (stereo not drawn)	.	.	.	1.8	.	.
COC(=O)c1ccc([C@H]2Nc3ccc(S(=O)(=O)Nc4ccc(F)cc4)cc3[C@H]3C=CC[C@H]32)cc1	3.26µM*	.	3.66µM*	5.1	.	.
Cc1c(CCC(=O)NCc2ccc3c(c2)OCO3)c(=O)oc2c(C)c(O)ccc12	.	.	.	0.7	.	.
Cc1ccc(-n2ncc3c(N4CCN(c5ccccc5)CC4)ncnc32)cc1C	13µM*	.	?	-1.7	.	.
O=C(NCc1cccs1)c1ccc(CSc2nc3cccnc3n2Cc2ccccc2F)cc1	23.1µM*	.	?	?	.	.
Cc1ccc(C)c(CN2CCC(CNC(=O)Nc3ccc(F)c(Cl)c3)CC2)c1	?	-92.1*	29.1µM*	-7.0	22.5%	-5.4%
CCOC(=O)c1c(NC(=O)CSc2nc3cccnc3n2C)sc(C(C)=O)c1C	13µM*	-1.9	18.4µM*	0.6	1.1%	-3.3%
CC(CC(=O)O)CC(=O)N1CCOCC1 (stereo not drawn)	.	.	.	5.6	.	.
Cc1ccc(N(C)S(=O)(=O)c2cccc(C(=O)Nc3nnc(C4CC4)s3)c2)cc1	?	-5.4	-15.9%	-1.2	11.2µM*	-7.6%
CCOC(=O)c1c(C)oc2c1c(C=NCCC(=O)O)c(O)c1ccccc12	-20.9%	0.0	-0.8%	30.9	-33.5%	0.9%
O=S(=O)(c1ccccc1S(=O)(=O)N1CCCCC1)N1CCCCC1	-19.9%	-17.9	-30.0%	1.5	2.3%	-9.8%
CC(C(=O)NC1CC1)N1CCN(Cc2cccc3cccnc23)CC1 (stereo not drawn)	.	.	.	5.2	.	.
SMILES	DT40 TDP1 no CPT	IL1B secr inh	DT40 TDP1 CPT	LDHA block	RORgamma inh	VP16 counter
COc1ccc(Nc2nc3ccccc3nc2NS(=O)(=O)c2cccc(Cl)c2)cc1OC	.	.	.	2.3	.	.
CCN(CC)C(=O)CSc1nc2cc(OC)c(OC)cc2c(=O)n1Cc1ccc(Cl)cc1	18.4µM*	-53.4*	?	0.0	27.4%	2.0%
CC1CCC(NC(=O)c2cc(Cl)ccn2)CC1 (stereo not drawn)	.	.	.	3.9	.	.
COc1cccc(-c2cnc(C(O)c3ccc(C)cc3)[nH]2)c1 (stereo not drawn)	-17.1%	7.7	-19.9%	-1.8	.	.
COc1ccc(C(=O)C2CCCN(Cc3c(C)[nH]c4ccccc34)C2)c(OC)c1 (stereo not drawn)	.	.	.	.	-10.7%	-8.4%
O=C(CSc1nnnn1C1CC1)N1CCN(S(=O)(=O)c2cccc(C(F)(F)F)c2)CC1	.	.	.	-5.8	.	.
NC(CCc1ccccc1)c1csc(Nc2nncc3ccccc23)n1 (stereo not drawn)	20.6µM*	?	20.6µM*	-1.4	.	.
COc1ccccc1CNc1ccnc(-c2ccccc2OC)n1	?	.	?	.	10.0%	-6.5%
O=C(/C=C/NNC(=O)c1ccccc1)c1ccccc1	0.82µM*	37.3	0.581µM*	-3.7	7.94µM*	?
Cc1ccc2nc(C)cc(C(=O)NC3CCS(=O)(=O)C3)c2c1 (stereo not drawn)	.	.	.	-1.2	.	.
Cc1cc(NC(=O)CS(=O)(=O)c2ccc(C(C)(C)C)cc2)no1	.	.	.	-1.9	.	.
Cc1ccc(C(C)C)c(OCC(=O)N/N=C/c2cccn2C)c1	14.6µM*	-7.0	?	-5.5	?	?
COc1ccccc1CCc1nnc(CCC(=O)N(C)Cc2ccncc2C)o1	?	-9.3	-22.9%	-11.8	15.1%	-0.6%
Cc1cn(C)c(CC(=O)N2CCN(c3cccc(C(F)(F)F)c3)CC2)c1C(=O)O	?	.	13µM*	1.1	.	.
O=C(NCc1cccnc1)c1cc(C2CCCN(C(=O)c3cccc(O)c3)C2)on1 (stereo not drawn)	-13.9%	47.5	-0.4%	-1.7	.	.
N#Cc1ccc(CN2CCc3cc(S(=O)(=O)N4CCCCC4)ccc32)c(F)c1	.	.	.	10.3	.	.
Cc1cccc(NC(=O)CSc2ncc(-c3ccc(Br)cc3)[nH]2)c1	?	.	23.1µM*	1.8	.	.
COC(=O)c1c(NC(NC(=O)CC(C)C)C(Cl)(Cl)Cl)sc2c1CCC2 (stereo not drawn)	?	24.1	?	-1.3	14.3%	-4.0%
COc1cccc(-c2cnc(C(O)c3cc(F)cc(Cl)c3)[nH]2)c1 (stereo not drawn)	?	-4.8	?	-8.7	.	.
